The values that follow come from PubChem BioAssay (NCATS).

Records with an inconclusive call do not appear. A call without a number means that no potency is given here. Activity calls are given as the source filed them. Calls follow the shape of the dose curve; as a rule, active = well fitted curve in the direction sought with a large enough effect; inconclusive = small, poorly fitted or top-dose-only effect, or another doubt; inactive = no such curve, though single readings can be large; an effect the other way counts as inactive or inconclusive.

Experiment [1] is described as follows: qHTS to identify inhibitors of the type 1 interferon - major histocompatibility complex class I in skeletal muscle: primary screen against the NCATS LOPAC collection (AID 1347405).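 Also: lytic HiBiT luminescence reporting HLA-B protein level.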 Also: potency is read from the fitted curve at half-maximal effect. Put shortly: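 Cells: C25cl48 human myoblasts, HiBiT-tagged HLA-B*08:01, stimulated with IFN-beta 4.0 ng/ml. Compounds are titrated 1:4.3 over 7 points from 46 uM final and incubated 24 hrs; endogenous MHC class I is quantified by HiBiT lytic luminescence.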
(qHTS replaces the single test concentration by a dilution series.)

Experiment [2] can be described thus: qHTS for inhibitors of adenylyl cyclases using a fission yeast platform: a pilot screen against the NCATS LOPAC library (AID 1347410). Put shortly: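 GFP from fbp1-GFP reporter, read by Acumen laser cytometry, indicates AC inhibition in fission yeast expressing AC9, GNAS and PDE4D2. Cells grown 18 h in the dark at 30C with compounds, final up to 57 uM.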
Experiment [3] in a line: qHTS to identify inhibitors of the type 1 interferon - major histocompatibility complex class I in skeletal muscle: primary screen against the NCATS Mechanism Interrogation Plate v5.0 (MIPE) Libary (AID 1347411). Also: nearly all actives have a fitted effect of over 65% in size. Also: potency is read from the fitted curve at half-maximal effect. Put shortly: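 Cells were genome-edited human myoblasts carrying a HiBit tag on endogenous HLA-B. They were treated with IFN-beta (4.0 ng/ml) and titrated compounds (top 46 uM) for 24 hrs before lytic HiBiT detection.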

Experiment [4] can be described thus: qHTS to identify inhibitors of the type 1 interferon - major histocompatibility complex class I in skeletal muscle: primary screen against the NCATS Pharmaceutical Collection (AID 1347407).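 Also: luminescence of HiBiT knocked into endogenous HLA-B as interferon-induced MHC class I level.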 The procedure, abridged: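 Compounds […] were added to CRISPR-engineered HLA-B-HiBiT C25cl48 human myoblasts with 4.0 ng/ml IFN-beta. After 24 hrs at 37 C, cells were lysed and HiBiT luminescence measured.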

The nature of experiment [5]: Validation qHTS assay for inhibitors of Activation Induced Cytidine Deaminase (AID): UDG Counterscreen signal (AID 1347427). The procedure, abridged: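 Counterscreen read of UDG activity (2 U/mL, 4/3x) in the FRET deamination format with AID (1 uM, 4/3x), DJC20/DJC23 substrates (250 nM, 4x), 4 h at room temperature. NaOH stop, fluorescence at 560 ex/665 em.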
Experiment [6] addresses Single-stranded DNA cytosine deaminase (Homo sapiens) (UniProt Q9GZX7). In words: Validation qHTS assay for inhibitors of Activation Induced Cytidine Deaminase (AID): AID signal (AID 1347429). The procedure, abridged:
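In this coupled qHTS, AID deaminates a FRET-labelled ssDNA substrate in the presence of UDG over 4 hr at room temperature. Compounds span up to 114 uM final.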

Experiment [7] can be described thus: Primary qHTS for inhibitors of La Crosse Virus (LACV) - induced cell death in SH-SY5Y cells (AID 1508616).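 Also: top concentration of the series differs between compounds; higher means more rescue of cells from virus-induced death.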 Put shortly: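 Readout was luminescence from ATPLite 1step added after a 6-day LACV infection (0.01 MOI) of SH-SY5Y cells that had received pin-transferred compound 24 hr after seeding.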
The target in experiment [8] is Calcium and integrin-binding protein 1 (Homo sapiens) (UniProt Q99828). In words: Confirmatory qHTS for Identification of Calcium Integrin Binding Protein 1 (CIB1) Competitor (AID 1508617). Also: nearly all actives have a fitted effect of over 65% in size. Put shortly: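 FP competition: CIB1-GST (1 uM final) in 5 mM HEPES pH 7.4, 125 mM NaCl, 5 mM CaCl2, 0.01% Tween20 preincubated 15 min RT with compounds (up to 114 uM), then FITC-alphaIIb peptide (100 nM), 15 min RT; Ex 480/Em 540.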

The target of experiment [9] is Protein phosphatase 1D (Homo sapiens) (UniProt O15297). The experiment in a line: Rhodamine-PBP qHTS Assay for Modulators of WT P53-Induced Phosphatase 1 (WIP1) (AID 1347425). The procedure, abridged: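 WIP1 (5 nM final) was preincubated with compound for 1 hour at room temperature. It then dephosphorylated 10 uM VEPPL-pS-QETFS peptide in Tris-HCl pH 7.5 with 30 mM MgCl2. Released Pi was detected by 10 uM Rh-PBP fluorescence (ex 525/em 598 nm) read at 1-min intervals for 11 min, as delta f1 - f0.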
Chain of Protein phosphatase 1D (Homo sapiens) (O15297 whole entry, looked up): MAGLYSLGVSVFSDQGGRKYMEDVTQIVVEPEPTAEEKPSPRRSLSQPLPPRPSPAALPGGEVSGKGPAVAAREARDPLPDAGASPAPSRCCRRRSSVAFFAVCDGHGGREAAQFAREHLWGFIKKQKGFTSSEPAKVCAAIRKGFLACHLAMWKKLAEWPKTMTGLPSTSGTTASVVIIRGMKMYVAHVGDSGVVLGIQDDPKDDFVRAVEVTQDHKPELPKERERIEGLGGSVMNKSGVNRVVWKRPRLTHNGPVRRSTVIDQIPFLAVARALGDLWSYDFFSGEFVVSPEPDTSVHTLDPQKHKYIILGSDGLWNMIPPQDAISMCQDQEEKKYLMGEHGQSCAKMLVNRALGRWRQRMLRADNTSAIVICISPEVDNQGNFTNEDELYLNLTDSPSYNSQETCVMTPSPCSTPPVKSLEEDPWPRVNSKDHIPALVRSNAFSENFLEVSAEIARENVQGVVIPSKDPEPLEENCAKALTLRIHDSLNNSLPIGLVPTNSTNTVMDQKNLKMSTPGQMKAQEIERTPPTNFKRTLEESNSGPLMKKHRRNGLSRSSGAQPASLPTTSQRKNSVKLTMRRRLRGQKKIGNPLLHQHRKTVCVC

Chain of Single-stranded DNA cytosine deaminase (Homo sapiens) (Q9GZX7 whole entry, looked up): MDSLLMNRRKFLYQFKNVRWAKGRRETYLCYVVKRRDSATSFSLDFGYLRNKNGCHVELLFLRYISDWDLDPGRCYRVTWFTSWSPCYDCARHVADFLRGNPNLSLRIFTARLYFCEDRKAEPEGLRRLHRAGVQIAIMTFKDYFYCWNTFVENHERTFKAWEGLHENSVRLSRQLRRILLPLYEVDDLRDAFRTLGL
Chain of Calcium and integrin-binding protein 1 (Homo sapiens) (Q99828 whole entry, looked up): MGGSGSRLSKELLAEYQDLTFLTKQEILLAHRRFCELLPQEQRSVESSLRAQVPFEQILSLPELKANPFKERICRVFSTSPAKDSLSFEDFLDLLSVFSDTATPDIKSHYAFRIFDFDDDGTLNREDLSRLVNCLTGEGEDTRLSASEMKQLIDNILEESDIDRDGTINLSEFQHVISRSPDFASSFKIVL

As to `O=C(O)CCc1ccc(NCc2cccc(Oc3ccccc3)c2)cc1`, the Potency entry in [1] and in experiment [3] was “inactive” throughout. In experiment [2], the result was inactive.

On to `CS(=O)(=O)c1cccc(CNc2nc(Nc3ccc4c(c3)CCC(=O)N4)ncc2C(F)(F)F)c1`, for which the figures for the Potency in experiment [1] and in experiment [3] were 5.62 µM (active) and 10.4 µM (active), respectively. Besides, the call in experiment [2] was inactive.

On to `NC[C@H](O)c1ccc(O)c(O)c1`, for which the Potency entry in experiment [1], in experiment [6] and in [8] was “inactive” throughout. For the same compound, the compound was called inactive in [4], in experiment [2], in experiment [5] and in [7].

As for `CC(C)C[C@H](NC(=O)[C@@H](O)[C@H](N)Cc1ccccc1)C(=O)O`, the Potency entry in [1], in experiment [3] and in [6] was “inactive” throughout. For the same compound, the compound was called inactive in [2], in experiment [5] and in experiment [7].

Take `CNC(=O)c1ccc(N2C(=S)N(c3ccc(C#N)c(C(F)(F)F)c3)C(=O)C2(C)C)cc1F`: the Potency entry in experiment [3] was “inactive”.

For the compound `Cc1c(C)c2c(c(C)c1O)CCC(C)(COc1ccc(CC3SC(=O)NC3=O)cc1)O2` (configuration not stated), the result in experiment [4] and in experiment [7] was inactive. For the same compound, in experiment [3], the Potency entry was “inactive”.

`Clc1ccc(Nc2nnc(Cc3ccncc3)c3ccccc23)cc1`: the outcome in experiment [9] was inactive.

Regarding `Nc1ncnc2nc(-c3ccc(N4CCOCC4)nc3)cc(-c3cccc(Br)c3)c12`, the call in experiment [5] was inactive. Also, the Potency entry in experiment [6] is “inactive”.

For `O=C1CCCC2=C1C(c1[nH]ncc1Cl)N=C(Nc1nc3ccccc3o1)N2` (configuration not stated), the Potency entry in experiment [8] was “inactive”.
